Screening data deposited in PubChem by Broad Institute.
CASP6 VEID inh = inhibitors of human caspase-6; P55212; purified caspase-6, Z-VEID-R110 cleavage fluorescence; inhibition, % at 12.5 µM; actives 0.53% (n = 350,000); AID 686996;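 active = mean inhibition across replicates at least about 35%, with every replicate also reaching that limit, limit read from the data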;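 also: 0% = median of neutral control wells and 100% = no fluorescence left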
Target sequence (P55212 24-179 limits assumed): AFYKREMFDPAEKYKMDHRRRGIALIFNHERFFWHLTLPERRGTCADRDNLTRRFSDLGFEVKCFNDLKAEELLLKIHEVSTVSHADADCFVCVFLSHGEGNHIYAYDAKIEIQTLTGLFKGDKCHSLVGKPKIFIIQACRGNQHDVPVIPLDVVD
Target sequence (P55212 194-293 limits assumed): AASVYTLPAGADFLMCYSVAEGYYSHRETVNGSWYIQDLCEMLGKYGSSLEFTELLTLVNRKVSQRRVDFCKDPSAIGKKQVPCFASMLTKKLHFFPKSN
Mot1-301 SUMO = blocks SUMOylation pathway, rescuing yeast Mot1-301 growth; S. cerevisiae Mot1-301 growth rescue, ATP luminescence, 38.5C; percent above DMSO median, 100 means doubled; growth rescue, % at 18.8 µM; actives 1% (n = 320,000);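 active = every valid replicate shows activation above 250% relative to neutral control wells; inactive = the rest, any valid replicate at or below 250%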;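 also: OY570 slx delta 5 strain wells were the positive control but not used for scaling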
NSD2 HMT inh = inhibitors of human histone methyltransferase NSD2; O96028; NSD2 peptide methylation, AlphaScreen, 120 min; inhibition, % at 12.5 µM; actives 0.54% (n = 310,000); in the data active = inhibition above about 50%
Glyco luc inh = blocks N-linked glycosylation in D54 reporter cells | actives 0.23% (n = 360,000) | reporter increase, % at 12.5 µM | D54 ERlucT glycosylation luciferase reporter, 24 h; percent of 100 nM tunicamycin response;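 active = mean luciferase reporter signal, scaled so untreated is 0 and the glycosylation-blocking control 100, at or above a set limit in every replicate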;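 also: luciferase carries N-glycosylation sites so blocking glycosylation raises the light; 0% = median of neutral control wells and 100% = median of 100 nM tunicamycin wells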
ALR inh = blocks human ALR sulfhydryl oxidase activity. actives 3.8% (n = 290,000). inhibition, % (test concentration not listed). purified ALR, DTT oxidation, H2O2 HRP-luminol luminescence;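 active = mean replicate inhibition above about 79%, with every replicate also reaching it, limit read from the data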
Target sequence (P55789 whole entry, looked up): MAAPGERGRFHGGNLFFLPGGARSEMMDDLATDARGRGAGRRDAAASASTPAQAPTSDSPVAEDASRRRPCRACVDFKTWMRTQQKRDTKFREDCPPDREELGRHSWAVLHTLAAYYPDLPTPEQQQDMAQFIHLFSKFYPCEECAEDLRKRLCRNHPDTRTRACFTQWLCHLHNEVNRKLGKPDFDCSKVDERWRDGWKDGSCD
CDK5 inh = inhibitors of human CDK5/p35 kinase; actives 0.01% (n = 330,000); Recombinant CDK5/p35, ADP-Glo luminescence, 60 min; Q00535+Q15078; inhibition, % at 10 µM; AID 488839;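 active = highest replicate inhibition of at least 50% and at least 75% of replicates reaching 50%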;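 also: plate controls were DMSO neutral control for no effect and GW8510 at 10 µM for full effect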
Active calls of the source: *; x = no result shown. Rows were chosen to be rich in hits. Some 3.9% of all compounds tested hit in one or more screens of this group.

SMILES	CASP6 VEID inh	Mot1-301 SUMO	NSD2 HMT inh	Glyco luc inh	ALR inh	CDK5 inh
CCn1c(SCC(=O)c2ccc(O)c(O)c2)nnc1-c1ccccc1	x	-20	11	-3	98*	-1
Cc1cc(C(=O)N/N=C/c2cc(Br)c(Br)o2)n[nH]1	54*	2	16	3	x	1
COc1cc(-c2nnc(COC(=O)c3ccc([N+](=O)[O-])o3)o2)cc(OC)c1OC	58*	x	2	1	x	x
CCOc1ccc(CCNC(=O)CS(=O)Cc2nc(-c3ccc(C)cc3)oc2C)cc1OCC (centres undefined)	5	-12	-2	3	98*	0
CCn1c(-c2csc(C(C)C)c2)n[nH]c1=S	-3	-5	-1	-1	56	2
Cc1ccsc1/C=N/N=C/c1sccc1C	-2	3	2	-10	1	-3
Cc1ccc(NC(=S)NCc2ccc3[nH]c4c(c3c2)CCCC4)cc1	1	-10	x	-12	-3	3
CN(C)c1ccc(/C=N/NC(=O)CNC(=O)c2ccncc2)cc1	1	-12	0	1	98*	-1
CC(C)NC(=O)N[C@H]1CC[C@H](CCNC(=O)C2CCOCC2)O[C@H]1CO	-1	x	x	x	x	x
COC(=O)C[C@H]1C[C@@H]2c3cc(NC(=O)C4CCC4)ccc3O[C@@H]2[C@@H](CO)O1	0	x	x	x	x	x
O=C(CN1CCOCC1)N[C@@H]1CC[C@H](CCn2cc(C3CC3)nn2)O[C@H]1CO	1	x	x	x	x	x
COc1cc(N)ccc1NC(=O)c1cccs1	x	-4	-1	0	99*	0
Cc1ccc(O)c(NC(=O)CCCC(=O)O)c1	-2	-2	-3	-2	82*	0
CC(=O)Nc1ccc2c(c1)C(=O)N(C)[C@H]1CC[C@H](CC(=O)NCc3ccccc3)O[C@H]1CO2	-2	x	x	x	x	x
C[C@@H](NC(=O)C[C@H]1CC[C@H](NC(=O)Cc2ccccn2)[C@H](CO)O1)c1ccccc1	-3	x	x	x	x	x
COc1ccc([Si](C)(C)[C@@H]2[C@@H](CCn3cc(CCO)nn3)O[C@]3(C(=O)N(c4ccccc4)c4ccccc43)[C@H]2C)cc1	-2	x	x	x	x	x
CCc1nnc(SCC(=O)Nc2ccc(C(C)=O)cc2)nc1CC	x	8	-1	2	99*	1
COc1cccc(C(=O)N2CCC2(C)C(=O)NC(C)C)c1 (centres undefined)	-3	x	-3	6	x	x
CCOC(=O)N1CCC(NC(=O)c2ccc3c(c2)N(Cc2ccc(F)cc2)CCS3)CC1	-1	0	x	-4	36	1
Cc1cc(C)c2oc(C(=O)NC3CCS(=O)(=O)C3)cc(=O)c2c1 (centres undefined)	-3	-14	1	-1	-2	2
CC1=CC2=NC(=O)/C(=C\c3cc(C)n(-c4cccc(Cl)c4)c3C)C(=N)N2O1	0	11	-6	3	-3	0
O=C(NC(=S)NNC(=O)[C@H]1C[C@@H]1c1ccccc1)c1ccc(F)cc1	-1	-30	1	1	26	0
OC[C@@H]1[C@H](c2ccc(Br)cc2)[C@H]2CNCCCCN12	-4	x	x	x	x	x
CC(=O)NC(=S)Nc1ccc(NC(=S)NC(=O)/C=C/c2ccco2)cc1	2	1	1	-1	x	1
c1ccc(-n2cnc3cc(NCc4ccccn4)ccc32)cc1	-3	23	12	-5	100*	-2
SMILES	CASP6 VEID inh	Mot1-301 SUMO	NSD2 HMT inh	Glyco luc inh	ALR inh	CDK5 inh
CCOC(=O)/C(=C\c1ccccc1)C(=O)c1cc(C(C)=O)c(Nc2ccccc2)s1	x	6	4	35*	3	1
COCC(=O)N1[C@@H](CO)[C@@H](c2ccccc2)C12CN(C(=O)NC1CCCC1)C2	0	x	x	x	x	x
CCOc1ccc2[nH]c3c(NCCO)ncnc3c2c1	6	-17	17	4	89*	-2
Cc1cc(C)nc(NN2C(=O)/C(=C/c3ccc(O)cc3)SC2=S)n1	17	-9	13	4	99*	1
CCOc1cc(/C=N/NC(=O)C2CCCC2)ccc1O	5	6	13	3	99*	0
COC(=O)NCC(c1ccco1)N1CCN(c2ccc(F)cc2)CC1 (centres undefined)	0	8	0	0	92*	1
O=C(CN1CCCN(S(=O)(=O)c2ccc(Br)s2)CC1)Nc1ccc(Cl)cc1	x	19	0	2	91*	-1
OCCCn1c(-c2ccccc2)nc(=S)c2c1CCCC2	x	10	3	1	-3	3
CNC[C@H]1Oc2ccc(NC(=O)Cn3cnnn3)cc2C(=O)N([C@H](C)CO)C[C@@H]1C	-4	x	x	x	x	x
CC(=O)OCC(=O)Nc1ccc(SC(F)F)cc1	-5	-18	-2	1	99*	2
COc1cccc(N2CCC(N3CCN(C)C(CCO)C3)CC2)c1 (centres undefined)	-17	110	4	2	94*	-1
Cc1cccc(C2CN(C)CCc3c2cc(O)c(O)c3Cl)c1 (centres undefined)	1	1	x	3	98*	1
C/C(=N\NC(=O)CSCc1ccccc1Cl)c1cc(O)ccc1O	-1	-5	12	-6	98*	-2
C[C@@H]1CN([C@@H](C)CO)C(=O)c2cc(NC(=O)CCN3CCOCC3)ccc2O[C@H]1CN(C)Cc1ccccc1	-3	x	x	x	x	x
Cc1noc(C)c1NC(=O)Nc1ccc2c(c1)CC(=O)N([C@H](C)CO)C[C@@H](C)[C@H](CN(C)S(=O)(=O)c1ccc(Cl)cc1)O2	4	x	x	x	x	x
O=C(N[C@@H]1CC[C@@H](CCn2cc(C3(O)CCCC3)nn2)O[C@@H]1CO)C1CCOCC1	-1	x	x	x	x	x
CCOC(=O)c1[nH]c(C)c(C(=O)Nc2cc(OC)ccc2OC)c1C	x	-6	0	35*	-9	1
CCC(C(=O)OCC(=O)Nc1ccc(SC(F)F)cc1)c1ccccc1 (centres undefined)	1	x	-3	-3	x	0
O=C1c2ccccc2C(=O)C1(CO)c1ccccc1	38*	2	3	-1	70	0
COc1ccc2c3c(n(C)c2c1)[C@H](CO)N(C(=O)c1ccc(F)cc1)CC31CN(CC2CCOCC2)C1	-2	x	x	x	x	x
CC(=O)c1ccc(N2CCN(CC(=O)N(CC(C)C)c3c(N)n(CC(C)C)c(=O)[nH]c3=O)CC2)cc1	-3	0	0	2	x	-3
C[C@H](CO)N1C[C@H](C)[C@H](CN(C)C(=O)Nc2cccc3ccccc23)Oc2c(NC(=O)Nc3ccc(F)cc3)cccc2C1=O	1	x	x	x	x	x
O=C(NC(=S)NNC(=O)c1cccs1)c1ccco1	x	309	-9	1	97*	0
